The results in this text go back to PubChem BioAssay (NCATS).

The nature of test [1]: qHTS profiling for inhibitors of Plasmodium falciparum (3D7) proliferation (AID 743322).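 Note: infected erythrocytes exposed to compound for 72 h before lysis; 100% = DMSO vehicle wells and 0% = 0.29 µM artemisinin.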 To be noted: P. falciparum 3D7 proliferation; at 28.7 µM (top of the series). The method, boiled down: (§1)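 Erythrocytes infected with P. falciparum (0.3% parasitemia, 2.5% hematocrit) incubated with compounds 72 h at 37 C, 5% CO2. Lysis with saponin/Triton buffer containing SYBR Green I, overnight at room temperature in the dark; DNA fluorescence (485/535 nm) normalised to 0.29 uM artemisinin and DMSO.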

Test [2] is described as follows: qHTS profiling for inhibitors of Plasmodium falciparum (DD2) proliferation (AID 743323). To be noted: lower = more inhibition; at 28.7 µM (top of the series). The method, boiled down:
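SYBR Green fluorescence (ex 485, em 535 nm) of lysed cultures gives parasite DNA content; wells normalized to artemisinin (0.29 uM) and DMSO controls. Infected red cells: 0.3% parasitemia, 2.5% hematocrit, 72 h, 37 C.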
(In general: In qHTS, concentration-response curves come from the screen itself.)

The nature of test [3]: qHTS profiling for inhibitors of Plasmodium falciparum (HB3) proliferation (AID 743324).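 Note: 100% = DMSO vehicle wells and 0% = artemisinin-treated control wells.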 To be noted: Plasmodium falciparum HB3 blood-stage proliferation; at 28.7 µM (top of the series). The gist of the method:
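P. falciparum HB3 grown in erythrocytes (0.3% parasitemia, 2.5% hematocrit final) with compound for 72 h at 37 C, 5% CO2. Parasite DNA detected by SYBR Green after saponin/triton lysis overnight; normalized to 0.29 uM artemisinin and DMSO.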

Test [4] in a line: qHTS profiling of the MIPE4 collection as inhibitors of Plasmodium falciparum (3D7) proliferation (AID 743344).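 Note: scaled between DMSO vehicle wells and 0.29 µM artemisinin as full inhibition.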 To be noted: P. falciparum 3D7 in erythrocytes, SYBR Green DNA fluorescence, 72 h; at 28.5 µM (top of the series) unless noted. The method, boiled down:
as §1

A short description of test [5]: qHTS profiling of the MIPE4 collection as inhibitors of Plasmodium falciparum (DD2) proliferation (AID 743345). The conditions noted are these: P. falciparum Dd2 in erythrocytes, SYBR Green DNA, 72 h; at 28.5 µM (top of the series) unless noted. The gist of the method: as §1
The nature of test [6]: qHTS profiling of the MIPE4 collection as inhibitors of Plasmodium falciparum (DD2) proliferation (Rep 2) (AID 743346). To be noted: P. falciparum Dd2 in erythrocytes, SYBR Green DNA, 72 h; at 28.5 µM (top of the series) unless noted. The gist of the method:
as §1

The nature of test [7]: qHTS profiling of the MIPE4 collection as inhibitors of Plasmodium falciparum (HB3) proliferation (AID 743347).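 Note: plate controls were DMSO vehicle wells for no effect and artemisinin wells for full effect.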 To be noted: P. falciparum HB3 in erythrocytes, SYBR Green DNA, 72 h; at 28.5 µM (top of the series) unless noted. The method, boiled down: as §1
A short description of test [8]: High-throughput drug toxicity screening in the BPDCN cell line Cal-1 (AID 1224825). The conditions noted are these: Cal-1 BPDCN cell viability, qHTS; at 45.8 µM (top of the series) unless noted. The method, boiled down:
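Cal-1 cells, 500 per well in phenol-red-free RPMI with 10% FBS, exposed to compounds for 48 hours at 37C, 5% CO2. Viability read by CellTiter-Glo luminescence; percent activity normalized to DMSO (100%) and 9.2 uM bortezomib final (0%).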

With `NC(=O)Nc1cc(-c2cccc(F)c2)sc1C(=O)N[C@H]1CCCNC1`, in test [1], the remaining parasite growth % (stronger effect = lower value) is -0.937%. For the same molecule, the activity, percent of control in test [2] worked out at 5.1%. Besides, the remaining proliferation (% of control), lower = more inhibition in test [3] was determined as 0.699%. Also, the parasite growth, % of DMSO control in test [4] is 7.3%. The same molecule registered a parasite growth remaining, % of DMSO control (lower = more inhibition) in test [5] of 10.6%. In test [6], this molecule came in with a parasite growth, % of control (lower = inhibition) of 15.5%. In addition, the growth, % of control in test [7] came to 6.42%. Besides, the viability (% of control) in test [8] stood at 4.12%.
With `C[C@@H](Oc1cc(-n2cnc3ccc(CN4CCN(C)CC4)cc32)sc1C(N)=O)c1ccccc1C(F)(F)F`, the remaining parasite growth % (stronger effect = lower value) in test [1] is -0.0099%. Further, the activity, percent of control in test [2] is 3.25%. The remaining proliferation (% of control), lower = more inhibition in test [3] is 1.38%. The molecule further had a parasite growth remaining, % of DMSO control (lower = more inhibition) in test [5] of 7.2%. Moreover, in test [6], the parasite growth, % of control (lower = inhibition) stood at 13.9%. Moreover, in test [7], the growth, % of control worked out at 6.6%. In test [8], this molecule displayed a viability (% of control) of 3.46%.
Regarding `COC(=O)Nc1ccc(-c2nc(N3CCOCC3)c3cnn(C4CCN(Cc5cccnc5)CC4)c3n2)cc1`, the parasite growth, % of DMSO control in test [4] came out at 5.62%. In test [5], the parasite growth remaining, % of DMSO control (lower = more inhibition) was 7.48%. In test [6], this molecule showed a parasite growth, % of control (lower = inhibition) of 9.27%. In test [7], this molecule returned a growth, % of control of 4.59%. The molecule further showed a viability (% of control) in test [8] of 3.04%.
Take `C#Cc1cccc(Nc2ncnc3cc(OC)c(OCCCCCCC(=O)NO)cc23)c1`: the remaining parasite growth % (stronger effect = lower value) in test [1] is -1.67%. Also, in test [2], the activity, percent of control came out at 0.0372%. The remaining proliferation (% of control), lower = more inhibition in test [3] was -0.395%. In addition, in test [4], the parasite growth, % of DMSO control was found to be 5.53%. In addition, in test [5], the parasite growth remaining, % of DMSO control (lower = more inhibition) came out at 6.37%. Besides, the parasite growth, % of control (lower = inhibition) in test [6] was determined as 11.2%. In test [7], this molecule had a growth, % of control of 3.1%. Further, the viability (% of control) in test [8] was found to be 3.6%.
`C[C@@H]1CN(CC(=O)Nc2ccc3c(c2)Cc2cccc(-c4cc(=O)cc(N5CCOCC5)o4)c2S3)C[C@H](C)O1`: the remaining parasite growth % (stronger effect = lower value) in test [1] is -0.753%. For the same molecule, the activity, percent of control in test [2] worked out at 3.61%. Moreover, the remaining proliferation (% of control), lower = more inhibition in test [3] is -0.663%. The parasite growth, % of DMSO control in test [4] was 7.08%. The molecule further gave a parasite growth remaining, % of DMSO control (lower = more inhibition) in test [5] of 20.9%. In test [7], this molecule came in with a growth, % of control of 2.59%. Moreover, the viability (% of control) in test [8] turned out to be 13.3%.
In the case of `CC(C)(C)OC(=O)Nc1ccc(-c2cc(C(=O)NCCCCCCC(=O)NO)no2)cc1`, in test [1], the remaining parasite growth % (stronger effect = lower value) was -1.38%. For the same molecule, in test [2], the activity, percent of control is -0.213%. Moreover, in test [3], the remaining proliferation (% of control), lower = more inhibition is 0.579%. This molecule had a parasite growth, % of DMSO control in test [4] of 4.81%. The molecule further displayed a parasite growth remaining, % of DMSO control (lower = more inhibition) in test [5] of 6.42%. The same molecule returned a growth, % of control in test [7] of 3.96%. This molecule had a viability (% of control) in test [8] of 3.94%.
For `CC(C)c1ccc(Cn2ccc3c4c(N)nc(NC5CC5)nc4ccc32)cc1`, in test [1], the remaining parasite growth % (stronger effect = lower value) is -2.55%. Also, in test [2], the activity, percent of control is -1.01%. In addition, the remaining proliferation (% of control), lower = more inhibition in test [3] is -1.47%. Also, the growth, % of control in test [7] is 3.42%. In test [8], this molecule gave a viability (% of control) of 4.41%.
With `O=C(Nc1nc2cccc(-c3ccc(CN4CCS(=O)(=O)CC4)cc3)n2n1)C1CC1`, the parasite growth, % of DMSO control in test [4] is 64.7%. This molecule had a parasite growth remaining, % of DMSO control (lower = more inhibition) in test [5] of 97.6%. In test [6], this molecule returned a parasite growth, % of control (lower = inhibition) of 62.8%. Besides, the growth, % of control in test [7] came to 73.9%. This molecule also displayed a viability (% of control) in test [8] of 9.42%.
`CC(C)(O)c1cc2nc(-c3cnc(N)nc3)nc(N3CCOCC3)c2s1` had a parasite growth, % of DMSO control in test [4] of 10.6%. In test [5], this molecule gave a parasite growth remaining, % of DMSO control (lower = more inhibition) of 10.4%. The parasite growth, % of control (lower = inhibition) in test [6] worked out at 10%. The molecule also came in with a growth, % of control in test [7] of 2.52%. The molecule further showed a viability (% of control) in test [8] of 24%.
For the molecule `Cc1nc(N)ncc1-c1nc(N2CCOCC2)c2sc(C(C)(C)O)cc2n1`, the parasite growth, % of DMSO control in test [4] was 5.28%. Further, the parasite growth remaining, % of DMSO control (lower = more inhibition) in test [5] was found to be 8.49%. This molecule also returned a parasite growth, % of control (lower = inhibition) in test [6] of 7.48%. Besides, the growth, % of control in test [7] turned out to be 1.99%. Further, the viability (% of control) in test [8] amounted to 14%.
Turning to `COc1cc2c(Oc3ccc(NC(=O)C4(C(=O)Nc5ccc(F)cc5)CC4)cc3F)ccnc2cc1OCCCN1CCOCC1`, the remaining parasite growth % (stronger effect = lower value) in test [1] was -2.01%. In addition, the activity, percent of control in test [2] is -0.633%. Moreover, in test [4], the parasite growth, % of DMSO control came to 7.43%. For the same molecule, in test [5], the parasite growth remaining, % of DMSO control (lower = more inhibition) is 5.88%. The molecule also registered a parasite growth, % of control (lower = inhibition) in test [6] of 20.2%. This molecule also displayed a growth, % of control in test [7] of 8.86%. The viability (% of control) in test [8] was determined as 4.49%.
